# Experimental data taken from PubChem BioAssay (NCATS).
# Results filed as inconclusive are left out. A call without a number means that no potency is given here. Calls of active or inactive are those of the source. Unless noted, calls come from the whole dose curve.
# Tests used:
# [1] = qHTS for Inhibitors of the Functional Ribonucleoprotein Complex (vRNP) of Lymphocytic Choriomeningitis Arenaviruses (LCMV): Viability assay - alamar blue signal for LCMV Primary Screen (AID 1347085; calls by dose curve; tested in HEK293 reporter line; note: nearly all actives have a fitted effect of over 80% in size)
# [2] = qHTS of pediatric cancer cell lines to identify multiple opportunities for drug repurposing: Primary screen for A673 cells (AID 1347092; active = well fitted curve in the direction sought with a large enough effect; an effect the other way counts as inactive or inconclusive; note: nearly all actives have a fitted effect of over 45% in size)
# Method in brief: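 A673 cells (500-1,000 cells/well in growth media) were pre-incubated 5 h at 37 degrees C, then exposed to compounds for 48 h. Viability was read as CellTiter-Glo luminescence; concentration-response curves came directly from the primary screen.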
# [3] = qHTS of pediatric cancer cell lines to identify multiple opportunities for drug repurposing: Primary screen for SK-N-MC cells (AID 1347093; active = well fitted curve in the direction sought with a large enough effect; an effect the other way counts as inactive or inconclusive)
# Method in brief: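 Metabolically active cells were quantified by ATP-dependent luminescence (CellTiter-Glo, 15 min at room temperature) following 48 h treatment. Cells had been plated at 500-1,000 per well and settled for 5 h beforehand.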
# [4] = qHTS of pediatric cancer cell lines to identify multiple opportunities for drug repurposing: Primary screen for Saos-2 cells (AID 1347097; active = well fitted curve in the direction sought with a large enough effect; an effect the other way counts as inactive or inconclusive; note: nearly all actives have a fitted effect of over 40% in size)
# Method in brief: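 Readout: CellTiter-Glo luminescence, 48 h treatment. Controls DMSO (neutral) and bortezomib 2.3 µM final (positive). Potency and efficacy taken from primary-screen concentration-response curves.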
# [5] = qHTS for Inhibitors of the Functional Ribonucleoprotein Complex (vRNP) of Lassa (LASV) Arenavirus: LASV Primary Screen - GLuc reporter signal (AID 1347082; calls by dose curve; tested in HEK293 reporter line; note: nearly all actives have a fitted effect of over 60% in size)
# [6] = target: Nucleoprotein (Lymphocytic choriomeningitis virus (strain Armstrong)) (UniProt P09992); assay: qHTS for Inhibitors of the Functional Ribonucleoprotein Complex (vRNP) of Lymphocytic Choriomeningitis Arenaviruses (LCMV): LCMV Primary Screen - GLuc reporter signal (AID 1347086); note: nearly all actives have a fitted effect of over 70% in size
# Sequence of Nucleoprotein (Lymphocytic choriomeningitis virus (strain Armstrong)) (P09992 whole entry, looked up): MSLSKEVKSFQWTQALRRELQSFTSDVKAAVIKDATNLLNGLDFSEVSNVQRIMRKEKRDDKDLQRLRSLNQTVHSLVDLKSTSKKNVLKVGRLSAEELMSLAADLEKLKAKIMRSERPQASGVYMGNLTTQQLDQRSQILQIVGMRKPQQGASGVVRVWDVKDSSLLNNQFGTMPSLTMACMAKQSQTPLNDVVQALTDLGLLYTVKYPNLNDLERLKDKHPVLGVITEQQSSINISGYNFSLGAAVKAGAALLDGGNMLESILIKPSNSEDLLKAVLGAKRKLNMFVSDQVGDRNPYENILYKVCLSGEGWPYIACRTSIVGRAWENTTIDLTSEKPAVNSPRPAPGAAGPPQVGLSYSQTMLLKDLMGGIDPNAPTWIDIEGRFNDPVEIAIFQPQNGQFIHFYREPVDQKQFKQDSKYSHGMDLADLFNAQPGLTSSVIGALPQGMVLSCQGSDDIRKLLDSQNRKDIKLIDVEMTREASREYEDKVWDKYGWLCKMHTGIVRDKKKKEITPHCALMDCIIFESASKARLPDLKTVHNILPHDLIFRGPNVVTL
# [7] = qHTS for Inhibitors of the Functional Ribonucleoprotein Complex (vRNP) of Lassa (LASV) Arenavirus: Viability assay - alamar blue signal for LASV Primary Screen (AID 1347083; calls by dose curve; tested in HEK293 reporter line; note: nearly all actives have a fitted effect of over 80% in size)
# [8] = qHTS of pediatric cancer cell lines to identify multiple opportunities for drug repurposing: Primary screen for TC32 cells (AID 1347089; active = well fitted curve in the direction sought with a large enough effect; an effect the other way counts as inactive or inconclusive; note: nearly all actives have a fitted effect of over 60% in size)
# Method in brief: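 Luminescent CellTiter-Glo read-out of metabolically active TC32 cells after 48 h compound exposure. Primary: MIPE 11-point, 0.78 nM–46 µM; NPC 8-point, 0.59 nM–46 µM. Confirmatory: 11-point dilutions.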
# [9] = qHTS of pediatric cancer cell lines to identify multiple opportunities for drug repurposing: Primary screen for DAOY cells (AID 1347090; active = well fitted curve in the direction sought with a large enough effect; an effect the other way counts as inactive or inconclusive; note: nearly all actives have a fitted effect of over 55% in size)
# Method in brief: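 Eight- or eleven-point concentration series, 48 h treatment at 37 degrees C in growth media; readout CellTiter-Glo luminescence. Potency and efficacy were taken from the concentration-response curves.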
# [10] = qHTS of pediatric cancer cell lines to identify multiple opportunities for drug repurposing: Primary screen for U-2 OS cells (AID 1347096; active = well fitted curve in the direction sought with a large enough effect; an effect the other way counts as inactive or inconclusive; note: nearly all actives have a fitted effect of over 50% in size)
# Method in brief: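 Cells (500-1,000/well) in growth media were settled 5 h at 37 degrees C, then given compounds for 48 h. Viability was read as CellTiter-Glo luminescence. Primary runs used MIPE at 11 points (0.78 nM-46 µM) and NPC at 8 points (0.59 nM-46 µM); follow-ups used 11 points.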
# Potency is the fitted concentration of half-maximal effect.
smiles,measurement,setting,value
Nc1c2ccccc2nc2ccccc12,Potency,[1],14.1 µM (active)
COc1ccc2c3c1O[C@H]1[C@@H](O)C=C[C@H]4[C@@H](C2)N(C)CC[C@@]341,Potency,[2],23.8 µM (active)
same,Potency,[3],33.7 µM (active)
same,Potency,[4],37.8 µM (active)
CCN(CC)CCOc1ccc(C(O)(Cc2ccc(Cl)cc2)c2ccc(C)cc2)cc1 (centres undefined),Potency,[5],inactive
same,Potency,[1],inactive
same,Potency,[6],inactive
CCCCCN=C(N)N/N=C/c1c[nH]c2ccc(OC)cc12,Potency,[7],inactive
C[C@@H]1C[C@H]2[C@@H]3CCC4=CC(=O)C=C[C@]4(C)[C@@]3(Cl)[C@@H](O)C[C@]2(C)[C@@]1(OC(=O)c1ccco1)C(=O)CCl,Potency,[6],inactive
CCCCCCCCCCCCCCCC[n+]1ccccc1,Potency,[7],15.8 µM (active)
Cc1cc(C2CCCCC2)n(O)c(=O)c1,Potency,[6],inactive
Cc1ccc([N+](=O)[O-])[c]2c1[O][Hg]2,Potency,[8],0.264 µM (active)
same,Potency,[9],1.06 µM (active)
same,Potency,[2],0.0531 µM (active)
same,Potency,[3],0.0944 µM (active)
same,Potency,[10],2.66 µM (active)
same,Potency,[4],0.106 µM (active)
COC(=O)Nc1nc2ccc(S(=O)c3ccccc3)cc2[nH]1 (centres undefined),Potency,[5],inactive
same,Potency,[6],inactive
CN1CCN(CCC(=O)N2c3ccccc3Sc3ccc(C(F)(F)F)cc32)CC1,Potency,[5],inactive
same,Potency,[6],inactive
Cc1ccc2nc(N)[nH]c(=O)c2c1Sc1ccncc1,Potency,[5],inactive
same,Potency,[6],inactive
O=C(Nc1ccc(Cl)cc1)Nc1ccc(Cl)c(C(F)(F)F)c1,Potency,[1],14.1 µM (active)
CCCSS/C(CCO)=C(\C)N(C=O)Cc1cnc(C)nc1N,Potency,[5],inactive
same,Potency,[6],inactive
CCOC(=O)N1CCC(n2c(=O)[nH]c3cc(Cl)ccc32)CC1,Potency,[7],inactive
same,Potency,[1],inactive
COC(=O)c1nc(Cl)c(Cl)nc1N,Potency,[1],inactive
Oc1c(Cl)cc(Cl)c(Cl)c1Cc1c(O)c(Cl)cc(Cl)c1Cl,Potency,[1],inactive
CN1CCCC(n2nc(Cc3ccc(Cl)cc3)c3ccccc3c2=O)CC1 (centres undefined),Potency,[5],inactive
same,Potency,[6],inactive
CCCS(=O)c1ccc2nc(NC(=O)OC)[nH]c2c1 (centres undefined),Potency,[5],inactive
same,Potency,[6],inactive
Cc1cc2nc3ccc(=[N+](C)C)cc-3sc2cc1N,Potency,[6],6.31 µM (active)
CC[C@]12CCCN3CCc4c(n(c5ccccc45)C(=O)C1)[C@@H]32,Potency,[5],inactive
same,Potency,[6],7.08 µM (active)
CC(=O)SC[C@@H](Cc1ccccc1)C(=O)NCC(=O)OCc1ccccc1,Potency,[1],inactive
same,Potency,[6],inactive
COc1cc(O)c(C(=O)c2ccccc2)cc1S(=O)(=O)O,Potency,[5],inactive
same,Potency,[6],inactive
O=C1N(c2ccccc2)c2ccccc2C1(Cc1ccncc1)Cc1ccncc1,Potency,[5],inactive
same,Potency,[6],inactive
Clc1ccccc1C(c1ccccc1)(c1ccccc1)n1ccnc1,Potency,[7],inactive
same,Potency,[1],inactive
same,Potency,[6],inactive
COc1ccc2cc3[n+](cc2c1OC)CCc1cc2c(cc1-3)OCO2,Potency,[5],27.3 µM (active)
same,Potency,[1],inactive
same,Potency,[6],19.3 µM (active)
Cc1nc2ccccc2n1Cc1ccc(Cl)cc1,Potency,[1],inactive
O=C(OCC(O)CO)c1ccccc1Nc1ccnc2cc(Cl)ccc12 (centres undefined),Potency,[5],inactive
same,Potency,[6],inactive
C#C[C@]1(O)CC[C@H]2[C@@H]3CCc4cc(O)ccc4[C@H]3CC[C@@]21C,Potency,[5],inactive
same,Potency,[6],inactive
